Sampled rows, rich in hits. Any-hit rate of the full collection: about 3.6%.
HSF1 inh: HSF1 inhibition | NIH3T3-HGL HSE-luciferase, MG132-induced, luminescence 8 h; stronger effect = lower value | activity change, negative = inhibition, % at 7.5 µM (by protocol) | 300,000 tested, 0.77% active;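 active = more than half of replicate wells show activity change below -50%, luminescence cut by over half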;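 also: luciferase reports HSF-1 transcriptional activity via heat shock element; 0% = median of DMSO wells and -100% = zero luminescence signal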
LGR2 antag: inhibitors of bursicon-induced Drosophila LGR2 receptor cAMP signaling; HEK293 LGR2, CRE-luciferase, bursicon-stimulated, 4 h; AID 720647; inhibition, % at 9.99 µM; 380,000 tested, 0.35% active;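 active = drop in luminescence signal, shown as inhibition above about 50% in the replicate tests, limit read from the data, passing the limit was not always enough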;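 also: agonist challenge used bursicon conditioned medium at about half maximal strength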
HSF-1 act: increases HSF-1 driven luciferase reporter signal; NIH3T3-HGL HSF-1 luciferase reporter, MG132, 8 h; 100% = twice DMSO control signal; AID 504408; activation, % at 9 µM; 300,000 tested, 1.7% active;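 active = mean replicate activation of at least 50% with a set share of replicates each reaching 50%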;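 also: 0% = median of the neutral control wells and 100% = twice that signal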
TROY signal inh: TROY signaling inhibition. Q293 LMP1-TROYcd NF-kB luciferase reporter, 4 h. inhibition, % at 10 µM. 360,000 tested, 0.98% active. AID 1347056;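 active = compounds whose plate-normalised and pattern-corrected inhibition of the luciferase reporter signal at the single screening dose is 50% or more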
TWEAK Fn14 block: TWEAK-Fn14 signaling inhibition; TWEAK-stimulated Fn14 reporter cells, luciferase luminescence, 8 h; inhibition, % at 10 µM; 360,000 tested, 2% active; AID 1159606; in the data active = inhibition above about 50%
EBV LMP1 NFkB: Epstein-Barr LMP1 NF-kappaB reporter inhibition; inhibition, % at 12.5 µM; 350,000 tested, 0.69% active; LMP1-induced NF-kappaB luciferase reporter cells, luminescence; in the data active = inhibition above about 41%;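 also: 0% = neutral control wells and 100% = reference inhibitor control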
Numbers without * were called inactive; . = no result shown.

SMILES	HSF1 inh	LGR2 antag	HSF-1 act	TROY signal inh	TWEAK Fn14 block	EBV LMP1 NFkB
CCOC(=O)c1c(C)nc2c(C)cccn12	-89*	.	-92	.	84*	5
CC1=CC(=O)C=C(C)C1=NOS(=O)(=O)c1ccccc1	28	-4	27	42	47	29
O=C(C[C@H]1C[C@@H]2c3cc(NC(=O)C4CCC4)ccc3O[C@@H]2[C@@H](CO)O1)NCC(F)(F)F	.	-2	.	.	.	.
O=C(Nc1nc2ccccc2[nH]1)c1ccc(Cl)cc1	23	57*	39	28	69*	-3
CN(C)C(=O)C[C@H]1C[C@@H]2c3cc(NC(=O)c4ccc5c(c4)OCO5)ccc3O[C@@H]2[C@@H](CO)O1	.	9	.	.	.	.
C=C1C(=O)C23C(O)C1CCC2C12COC3(O)C(O)C1C(C)(C)CCC2O (configuration not stated)	.	.	.	47	75*	.
COC(=O)C1=C(C(=O)OC)[C@@H]2N(Cc3ccccc3)c3ccccc3[C@@]23C[C@@H](C(=O)OC)N(C(=O)COCc2ccccc2)C3=N1	5	.	-13	24	51*	2
COCC(C)n1c(C)cc(C(=O)COC(=O)c2n[nH]c3ccccc23)c1C (configuration not stated)	-53*	.	-59	78*	67*	25
O=C(CCl)c1ccc2c(c1)CCN2C(=O)C1CCCCC1	52	-4	71*	53*	-15	-13
N#C/C(=C\c1ccccc1C(=O)O)c1nc2ccccc2[nH]1	-1	-19	6	3	10	0
O=C(NCC[C@@H]1CC[C@@H](NC(=O)C2CCOCC2)[C@@H](CO)O1)Nc1ccc(Cl)cc1	.	-8	.	.	.	.
C[C@H]1CN([C@@H](C)CO)C(=O)Cc2cc(NS(=O)(=O)c3ccccc3)ccc2O[C@H]1CN(C)S(=O)(=O)c1cn(C)cn1	.	4	.	.	.	.
O=C(O)c1ccccc1-c1nc2ccccc2[nH]1	21	13	60*	6	-22	-12
Clc1ccc(Cn2ncc3c(N4CCN(c5ccccc5)CC4)ncnc32)cc1	.	5	.	81*	102*	.
CCN1CCSc2ccc(C(=O)NCc3cc(Br)ccc3OC)cc21	0	8	-24	10	15	5
COC(=O)c1cc(NC(=O)CN(C)Cc2ccccc2)cc(C(=O)OC)c1	4	0	-9	14	86*	-6
CCOC(=O)c1nc(Nc2ccc(Nc3ccccc3)cc2)c2ccccc2n1	4	20	1	54*	43	4
O=C(Nc1ccc(Nc2ccccc2)cc1)Nc1ccccc1Cl	34	-55	56*	24	-29	-20
C[C@@H](NC(=O)C[C@H]1C[C@@H]2c3cc(NC(=O)CC4CC4)ccc3O[C@@H]2[C@H](CO)O1)c1ccccc1	.	-1	.	.	.	.
CC(C)C#Cc1ccc2c(c1)O[C@H](CN(C)CC1CC1)[C@H](C)CN([C@H](C)CO)S2(=O)=O	.	20	.	.	.	.
C[C@@H]1CN([C@@H](C)CO)C(=O)Cc2cc(NS(=O)(=O)c3ccc(F)cc3)ccc2O[C@H]1CN(C)C	.	-9	.	.	.	.
O=C(NC(=S)Nc1ccc2oc(=O)ccc2c1)c1cc2ccccc2o1	-84*	9	-85	-27	-51	5
O=C(Nc1nc2cc3c(cc2s1)OCO3)c1ccco1	.	71*	.	56*	90*	58*
CO[C@H]1CN(C)C(=O)c2ccc(NC(=O)C3CC3)cc2OC[C@H](C)N(C(=O)c2ccccc2F)C[C@@H]1C	.	-8	.	.	.	.
CC(=O)Nc1ccc(NC(=S)NC(=O)c2cc3ccccc3o2)cc1	9	-31	35	-37	-2	-2
SMILES	HSF1 inh	LGR2 antag	HSF-1 act	TROY signal inh	TWEAK Fn14 block	EBV LMP1 NFkB
C/C=C/c1ccc2c(c1)O[C@H](CN(C)C(=O)C1CCC1)[C@H](C)CN([C@H](C)CO)S2(=O)=O	.	9	.	.	.	.
CCN1CCN(CCNC(=O)c2ccc3c(c2)N(Cc2ccc(F)cc2)C(=O)/C(=C/c2ccccc2)S3)CC1	-9	24	-2	1	-52	-61
CN1CCN(Cc2nc3ccccc3c(=O)n2Cc2nc(-c3ccc4ccccc4c3)cs2)CC1	0	90*	12	41	-121	6
O=C1[C@H]2[C@@H](c3ccccc3)N[C@]3(CCCN(Cc4ccco4)C3=O)[C@H]2C(=O)N1Cc1ccccc1	.	7	.	10	10	-1
CCN(CC)Cc1c(C(=O)N/N=C/c2cccc(OCc3cccc(Cl)c3)c2)nnn1-c1nonc1N	25	-40	57*	18	1	-5
CO[C@H]1CN(C)C(=O)c2cc(NC(=O)Nc3cc(F)ccc3F)ccc2OC[C@@H](C)NC[C@@H]1C	.	2	.	.	.	.
COc1ccc(CNC(=O)CSc2nnc3c(n2)[nH]c2ccc(F)cc23)cc1	-4	-6	9	-6	13	-11
COCCn1c(C)cc(C(=O)COC(=O)c2ccc(N3CCCC3=O)cc2)c1C	0	.	-1	22	49	-11
C[C@H](CO)N1C[C@H](C)[C@H](CN(C)C(=O)C2CCC2)Oc2cc(C#Cc3ccncc3)ccc2S1(=O)=O	.	-5	.	.	.	.
COc1ccc(NC(=O)O/N=C/c2c(C)nn(C(C)(C)C)c2C)cc1	-71*	.	-73	65*	-10	-17
O=C(NC(=S)Nc1nc2ccc(F)cc2s1)c1ccco1	48	-18	89*	26	-4	-21
CCCNC(=O)C[C@@H]1CC[C@@H]2[C@H](COC[C@H](O)CN2C(=O)Nc2ccccc2OC)O1	.	-8	.	.	.	.
C[C@@H]1CN([C@H](C)CO)S(=O)(=O)c2ccc(C3=CCCC3)cc2O[C@H]1CN(C)C(=O)C1CC1	.	-21	.	.	.	.
COc1cccc(-c2ccc3c(c2)[C@H]2[C@H](CCN2C(=O)C2CCCCC2)[C@H](CO)N3)c1	.	7	.	.	.	.
COc1cccc(CN2CC3(C2)CN(C(=O)C2CC2)[C@@H](CO)c2c3c3ccc(OC)cc3n2C)c1	.	-20	.	.	.	.
COc1cccc(NC(=O)N2C[C@@H](O)COC[C@@H]3O[C@H](CC(=O)NCCCN4CCOCC4)CC[C@H]32)c1	.	8	.	.	.	.
Cc1sc(NC(=O)c2ccccc2)c(C(c2ccccn2)N2CCN(CCO)CC2)c1C (configuration not stated)	-8	15	-30	78*	65*	2
CC(=O)N1N=C(c2ccccc2)CC1c1ccccc1[N+](=O)[O-] (configuration not stated)	76	-6	109*	-54	2	-4
COc1ccc(C(C(=O)NC2CCCC2)N(C(=O)c2snc(C(N)=O)c2N)c2ccccc2OC)cc1OC (configuration not stated)	4	8	-3	4	53*	7
CCc1ccc(CN(C)C(=O)c2cc(COc3ccc(OC)cc3Cl)on2)nc1	22	-27	56*	-43	-31	-25
CO[C@@H]1CN(C)C(=O)c2ccc(NC(=O)CC(F)(F)F)cc2OC[C@@H](C)N(C(=O)c2ccccc2F)C[C@@H]1C	.	-6	.	.	.	.
CN(C)C(=O)c1ccc(-c2ccc(C3[C@@H]4CN(C(=O)C5CCCC5)C[C@H]3N4)cc2)cc1 (some centres not stated)	.	-1	.	.	.	.
